# Bioassay records as filed in PubChem.
# Rows were chosen to be rich in hits. Some 4.1% of all compounds tested hit in one or more screens of this group.
# DAX1 inh-1 = DAX1 (NR0B1) inhibition, primary screen; HEK293T StAR-luciferase reporter, SF-1/DAX-1 repression relief; inhibition, % at 6.8 µM; 1.1% of 370,000 active;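 active = inhibition above the mean over all tested compounds plus 3 SD, cut at about 3.6% in these data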;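 note: 0% = DAX-1 cells with DMSO and 100% = cells lacking DAX-1 with DMSO; higher inhibition means more luminescence from relief of DAX-1 repression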
# DAX1 inh-2 = NR0B1 (DAX1) inhibition; AID 504766; HEK293 Gal4-DAX1 luciferase reporter, luminescence; inhibition, % at 6.75 µM; P51843; 0.99% of 340,000 active;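 active = inhibition above the mean over all tested compounds plus 3 SD, cut at about 4.2% in these data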;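 note: 0% = DAX1-transfected cells with DMSO and 100% = empty-vector control cells with DMSO; inhibition shows as a rise in luminescence from relieved DAX1 repression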
# Target sequence (P51843 207-470 limits assumed): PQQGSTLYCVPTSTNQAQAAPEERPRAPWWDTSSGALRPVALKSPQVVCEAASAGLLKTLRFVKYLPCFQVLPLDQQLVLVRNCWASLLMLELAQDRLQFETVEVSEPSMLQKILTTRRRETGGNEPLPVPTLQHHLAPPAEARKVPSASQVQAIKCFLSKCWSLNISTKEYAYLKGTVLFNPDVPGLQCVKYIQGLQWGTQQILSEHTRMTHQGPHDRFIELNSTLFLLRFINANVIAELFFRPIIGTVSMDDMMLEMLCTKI
# hgDAF12 agonist = hgDAF-12 agonism, primary luciferase screen; HEK293 GAL4-hgDAF12 UAS-luciferase reporter, agonist luminescence; normalized to butyrate control; activation, % at 6.8 µM; 1.8% of 370,000 active; AID 687014;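 active = activation above a cutoff set at the mean of all screened compounds plus 3 SD, cut at about 10% in these data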;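 note: 0% = DMSO wells and 100% = sodium butyrate wells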
# ssDAF12 agonist = activators of S. stercoralis DAF-12 nuclear receptor; HEK293 ssDAF-12/GRIP1 lit1-tk-luc reporter, luminescence; % of 3 µM dafachronic acid response; activation, % at 6.8 µM; 1% of 370,000 active;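 active = activation above the mean over all tested compounds plus 3 SD, cut at about 0.9% in these data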;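 note: 0% = DMSO-only wells and 100% = 3 µM delta7-dafachronic acid wells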
# hcDAF12 agonist = H. contortus DAF-12 activation, primary screen. HEK293 hcDAF-12 lit1-tk-luc reporter, luminescence; 0% DMSO, 100% Δ7-dafachronic acid. activation, % at 6.8 µM. 1.4% of 370,000 active;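 active = activation above the mean of all tested compounds plus 3 SD, cut at about 5.5% in these data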;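 note: 100% = response to 3 µM Δ7-dafachronic acid high control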
# hgDAF12 conf = confirmation of H. glycines DAF-12 agonists; HEK293 GAL4-hgDAF12 luciferase reporter, agonist mode; percent of butyrate response; AID 743050; 80% of 3,300 active; shares compounds with hgDAF12 agonist; activation, % at 6.8 µM;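 active = mean activation over triplicate wells above the hit cutoff derived from the earlier primary screen, cut at about 11% in these data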;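 note: 0% = DMSO low control and 100% = 2 mM sodium butyrate high control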
# LXRb DAF12 ctr = counter-screen for DAF-12 agonists: agonists of human LXR-beta. AID 743051. shares compounds with hgDAF12 agonist. HEK293 Gal4-LXR luciferase reporter, 24 h. activation, % at 6.8 µM. 3,300 tested, under 10 active;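 active = mean activation of the triplicate above a set limit carried over from the primary screen, none filed active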
# * hit, by the source's call; / = no result given.
SMILES,DAX1 inh-1,DAX1 inh-2,hgDAF12 agonist,ssDAF12 agonist,hcDAF12 agonist,hgDAF12 conf,LXRb DAF12 ctr
Brc1ccccc1C1CC(c2ccccc2)=Nc2ccccc2N1 (stereo not given),0.9,2.2,13.8*,0.3,4.0,9.0,0.4
CCCCN1C(=O)C(=O)N(c2ccccc2)C1=S,4.1*,2.0,15.5*,-0.2,3.8,14.0*,0.7
Clc1ccc(-c2cc3nc(NCc4cccc(Cl)c4)ccn3n2)cc1,3.9*,/,14.4*,0.1,3.7,16.6*,0.6
CCOc1ccc(NC(c2ccccn2)c2oc(CO)cc(=O)c2O)cc1 (stereo not given),3.1,1.7,14.1*,1.4*,4.4,13.1*,0.3
Oc1ccccc1N1CCN(c2ccc3ccccc3n2)CC1,1.6,1.9,15.6*,0.6,5.1,15.4*,0.7
O=C(N/N=C/C(Cl)=C/c1ccccc1)c1ccco1,4.0*,1.6,22.2*,0.3,5.0,12.0*,0.6
O=c1c(-c2ccc(O)cc2)coc2cc(O)cc(O)c12,2.9,4.2*,16.6*,0.2,2.6,9.5,0.4
CCc1ccc(/C=N\NC(=O)c2ccc(Br)o2)s1,3.3,2.2,15.5*,-0.4,2.8,12.6*,0.4
COc1ccc(Cc2nc3ccc(C(=O)NCc4cccc(C)n4)cc3o2)cc1OC,0.2,-0.8,1.5,-1.2,-1.7,/,/
COCCCNC(=O)c1cc2c(-c3ccc(Cl)cc3)nn(C)c2s1,0.0,1.5,-0.2,-0.5,4.2,/,/
O=C(Nc1ccc(Br)cn1)c1ccc2ccccc2c1,1.9,1.7,14.4*,1.6*,4.5,19.3*,0.8
COc1ccccc1OCCOC(=O)Nc1ccccc1,-0.6,0.2,0.3,-0.9,3.0,/,/
COc1cccc(-c2noc(CCC(=O)N3CCN(c4cc(C)ccc4C)CC3)n2)c1,-0.3,-0.5,3.4,-1.5,0.1,/,/
CC1(c2ccc(OC(F)F)cc2)NC(=O)N(CC(=O)Nc2ccccc2)C1=O (stereo not given),0.6,-0.2,1.7,-0.5,1.0,/,/
Cc1ccc(S(=O)(=O)N2CCCCC2)cc1NC(=O)COC(=O)c1ccccc1F,-0.4,-1.3,-0.8,-0.5,-1.3,/,/
CCc1ccc(NC(=S)NC(=O)CC(C)C)cc1,2.4,2.8,15.4*,-0.2,2.8,12.3*,0.5
COc1cccc(CNC(=O)[C@H]2CCCN2C(=O)[C@H]2CCCN2C(=O)c2ccc(C)cc2)c1,-1.1,/,-1.7,-0.7,-1.5,/,/
CC(=O)Nc1ccc(C(=O)OCc2ccc(F)cc2)cc1,-0.5,-0.5,2.0,-1.6,-1.5,/,/
OC(COc1ccc(CNCCc2ccccc2F)cc1)CN1CCCCC1 (stereo not given),0.2,3.6,-0.8,-0.9,1.1,/,/
COc1ccccc1N1CCN(c2ccc3ccccc3n2)CC1,2.5,2.0,14.4*,-0.3,6.0*,14.8*,1.1
COc1ccccc1Cc1c(-c2cccc(Cl)c2)nc2ccc(C)cn12,2.9,/,14.9*,-0.4,2.3,4.5,0.2
Cc1ccc(-n2c(SCC(=O)Nc3ccc(OCc4ccccc4)cc3)nnc2-c2ccco2)cc1,-1.7,/,-0.6,-1.3,2.8,/,/
CCc1nnc(NC(=O)c2oc3ccc(Br)cc3c2C)s1,0.5,1.5,1.7,-0.4,1.6,/,/
CCN(CC)c1ccc(NC(=O)c2ccc(Br)o2)cc1,3.6,5.0*,15.7*,0.4,2.6,15.2*,0.9
O=C(C1CCN(Cc2ccc(OCc3ccccc3)cc2)CC1)N1CCCC1,-0.8,-0.9,2.0,-1.3,0.2,/,/
SMILES,DAX1 inh-1,DAX1 inh-2,hgDAF12 agonist,ssDAF12 agonist,hcDAF12 agonist,hgDAF12 conf,LXRb DAF12 ctr
O=C(CSc1nnc(-c2ccc(O)cc2)o1)Nc1cccc(O)c1,0.8,1.5,6.3,0.2,1.8,/,/
N#C/C(=C\c1ccc(OCc2cccc(C(=O)O)c2)cc1)C(=O)NCc1ccco1,3.8*,-1.4,14.6*,-0.7,2.4,18.4*,0.6
CN(C(=O)CSc1nc2ccc(Cl)cc2[nH]1)C1CCS(=O)(=O)C1 (stereo not given),0.1,-0.6,-2.4,-1.3,-1.8,/,/
Cc1ccc2nc(-c3ccc(NC(=O)COC(=O)c4ccco4)cc3)sc2c1,4.1*,1.5,21.3*,0.1,4.5,19.3*,0.9
CCCn1ncc2c(Nc3ccc(C)c(C)c3)ncnc21,0.9,0.5,13.4*,0.1,6.5*,6.9,0.5
CCOc1cc(N2CCOCC2)c(OCC)cc1NC(=O)CN1C(=O)NC2(CCCCC2C)C1=O (stereo not given),-0.4,-0.9,-2.6,-0.8,0.1,/,/
O=C(CNC(=O)c1ccncc1)N/N=C/c1ccccc1[N+](=O)[O-],-0.2,1.9,-0.1,-0.7,0.5,/,/
Cc1cccc(C(=O)NCC(c2ccc(F)cc2)N2CCOCC2)c1 (stereo not given),0.3,3.7,6.8,-1.0,-0.7,/,/
Cc1ccc(NC(=O)NCc2nc3ccccc3n2C)cc1,0.1,0.8,1.0,-0.3,1.3,/,/
Cc1cnc(NC(=O)c2cncc(Br)c2)s1,2.2,3.2,18.7*,0.3,1.7,15.5*,0.8
COC(=O)c1ccn(Cc2ccccc2Cl)n1,3.2,1.3,13.8*,-1.1,0.8,8.8,0.3
N#Cc1ccc(Nc2nc(-c3ccccc3)cs2)cc1,-0.6,/,18.3*,0.7,3.6,15.9*,0.7
COc1cccc2sc3ccc(C#CC4(N)CCCCC4)cc3c(=O)c12,0.2,1.6,2.2,-0.5,0.4,/,/
C(=N\N=C\c1cccs1)/c1cccs1,3.9*,2.1,14.3*,-0.7,4.5,15.0*,0.5
C/C(CC(=O)Nc1ccc(Cl)cc1C(F)(F)F)=N\NC(=O)c1cccs1,1.8,8.6*,14.1*,0.3,5.4,4.8,0.1
O=C(NNC1=C(C(=O)C(F)(F)F)CCC1)c1cccc(O)c1,4.3*,2.5,13.4*,-0.3,1.7,5.7,0.0
CC1=C2NC(N)=[N+](CC3CC3)C(Cc3ccccc3)[C@@H]2n2c(=O)n(-c3ccccc3)c(=O)n2C1 (stereo not given in full),-0.4,/,4.7,-0.9,-1.5,/,/
O=C(COc1ccc(Cl)cc1Cl)Nc1cccnc1,2.6,2.4,15.0*,-0.1,2.9,14.4*,0.6
O=C(Nc1ccc(F)cc1)OCc1cn(Cc2ccccc2C(F)(F)F)nn1,-0.6,/,2.1,-1.0,-1.8,/,/
CC(NC(=O)c1ccc(S(=O)(=O)Nc2ccccc2Cl)cc1)c1ccncc1 (stereo not given),-1.0,-0.9,0.9,-1.0,0.0,/,/
O=C(c1ccc(Cl)cc1)C1CCN(c2ncnc3sccc23)CC1,/,/,-5.5,-2.6,-6.2,/,/
Clc1ccc(OCc2cnc(Cl)s2)cc1,0.6,0.7,3.1,-0.8,-1.1,/,/
